Reference: PubChem BioAssay (Tox21)
Records with an inconclusive call do not appear. Active and inactive are the calls of the source. Unless noted, calls follow the shape of the dose curve; as a rule, active = well fitted curve in the direction sought with a large enough effect in the repeat runs; inconclusive = weak or mixed curves; inactive = no such curve, though single readings can be large; an effect the other way counts as inactive or inconclusive.

Experiments:
[1] = qHTS assay to identify small molecule antagonists of the thyroid receptor (TR) signaling pathway - cell viability counter screen (AID 743064); also: nearly all actives have a fitted effect of over 50% in size
How it was run: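 Compounds were tested on GH3.TRE-Luc cells in the presence of T3 at 1 nM final. Following 23.5 h at 37 °C, cell viability was quantified by CellTiter-Fluor.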

[2] = test system: thyroid hormone receptor (rat, GH3 cells); test: qHTS assay to identify small molecule agonists of the thyroid receptor (TR) signaling pathway (AID 743066; calls by dose curve)
[3] = target: Estrogen receptor (Homo sapiens) (UniProt P03372); test: qHTS assay to identify small molecule antagonists of the estrogen receptor alpha (ER-alpha) signaling pathway (AID 743069; active = well fitted curve in the direction sought with a large enough effect in the signal ratio in the repeat runs, not every such curve was filed as active; the % refers to the signal ratio)
How it was run: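 ER-alpha-UAS-bla GripTite HEK293 line; 2% charcoal-stripped FBS overnight; plated, 4 hr 37C/5% CO2; cpd in DMSO + 17beta-estradiol, 18 hr 37C; LiveBLAzer B/G FRET substrate 2 hr RT; fluorescence intensity.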

[4] = qHTS assay to identify small molecule antagonists of the estrogen receptor alpha (ER-alpha) signaling pathway - cell viability counter screen (AID 743074; calls by dose curve;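 also: HEK293 cells carrying ER-alpha-UAS-bla reporter stimulated with 17beta-estradiol; nearly all actives have a fitted effect of over 45% in size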)
[5] = target: Estrogen receptor (Homo sapiens) (UniProt P03372); test: qHTS assay to identify small molecule agonists of the estrogen receptor alpha (ER-alpha) signaling pathway (AID 743075; calls by dose curve;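 also: HEK293 GripTite cells with ER-alpha and UAS-driven beta-lactamase reporter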)
[6] = target: Estrogen receptor (Homo sapiens) (UniProt P03372); test: qHTS assay to identify small molecule agonists of the estrogen receptor alpha (ER-alpha) signaling pathway using the BG1 cell line (AID 743079); also: nearly all actives have a fitted effect of over 20% in size; also: potency is read from the fitted curve at half-maximal effect
[7] = qHTS assay to identify small molecule antagonists of the estrogen receptor alpha (ER-alpha) signaling pathway using the BG1 cell line (AID 743080; calls by dose curve; also: series mostly up to about 70 µM; nearly all actives have a fitted effect of over 25% in size)
How it was run: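 Antagonist mode: compounds in DMSO were pinned onto BG1-Luc-4E2 cells alongside 17beta-estradiol agonist, incubated 21.5 h, and ERE-driven luciferase measured with ONE-Glo. Cytotoxicity was multiplexed using CellTiter-Fluor fluorescence.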

[8] = qHTS assay to identify small molecule antagonists of the estrogen receptor alpha (ER-alpha) signaling pathway using the BG1 cell line - cell viability counter screen (AID 743081);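 also: compound given together with 17beta-estradiol as the ER stimulus; series mostly up to about 70 µM; nearly all actives have a fitted effect of over 45% in size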
[9] = target: Aromatase (Homo sapiens) (UniProt P11511); test: qHTS assay to identify aromatase inhibitors (AID 743083); also: series mostly up to about 70 µM; nearly all actives have a fitted effect of over 55% in size
[10] = qHTS assay to identify small molecule antagonists of the thyroid receptor (TR) signaling pathway (AID 743065); also: series mostly up to about 70 µM; nearly all actives have a fitted effect of over 55% in size
How it was run: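 Antagonism measured as loss of luciferase signal in GH3 cells stably carrying a TRE-luciferase reporter, co-treated with compound and T3 (1 nM final) for 23.5 h at 37 C. Viability was read in the same well by CellTiter-Fluor.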
% is scaled to controls: 0 for no effect and ±100 for the full control effect.

Aromatase (Homo sapiens), sequence (P11511 whole entry, looked up): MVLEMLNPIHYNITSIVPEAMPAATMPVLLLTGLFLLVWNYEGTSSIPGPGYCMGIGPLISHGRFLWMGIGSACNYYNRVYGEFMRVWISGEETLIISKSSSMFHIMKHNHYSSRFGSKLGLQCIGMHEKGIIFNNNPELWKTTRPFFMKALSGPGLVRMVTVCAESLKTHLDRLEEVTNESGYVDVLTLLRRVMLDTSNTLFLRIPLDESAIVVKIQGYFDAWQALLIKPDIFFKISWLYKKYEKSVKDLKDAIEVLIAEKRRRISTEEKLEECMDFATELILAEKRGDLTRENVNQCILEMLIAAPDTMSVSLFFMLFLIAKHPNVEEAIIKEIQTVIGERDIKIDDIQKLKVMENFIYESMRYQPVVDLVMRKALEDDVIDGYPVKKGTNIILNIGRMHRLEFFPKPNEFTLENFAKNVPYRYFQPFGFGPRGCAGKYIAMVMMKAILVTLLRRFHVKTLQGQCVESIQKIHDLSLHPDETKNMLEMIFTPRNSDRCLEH
Estrogen receptor (Homo sapiens), sequence (P03372 whole entry, looked up): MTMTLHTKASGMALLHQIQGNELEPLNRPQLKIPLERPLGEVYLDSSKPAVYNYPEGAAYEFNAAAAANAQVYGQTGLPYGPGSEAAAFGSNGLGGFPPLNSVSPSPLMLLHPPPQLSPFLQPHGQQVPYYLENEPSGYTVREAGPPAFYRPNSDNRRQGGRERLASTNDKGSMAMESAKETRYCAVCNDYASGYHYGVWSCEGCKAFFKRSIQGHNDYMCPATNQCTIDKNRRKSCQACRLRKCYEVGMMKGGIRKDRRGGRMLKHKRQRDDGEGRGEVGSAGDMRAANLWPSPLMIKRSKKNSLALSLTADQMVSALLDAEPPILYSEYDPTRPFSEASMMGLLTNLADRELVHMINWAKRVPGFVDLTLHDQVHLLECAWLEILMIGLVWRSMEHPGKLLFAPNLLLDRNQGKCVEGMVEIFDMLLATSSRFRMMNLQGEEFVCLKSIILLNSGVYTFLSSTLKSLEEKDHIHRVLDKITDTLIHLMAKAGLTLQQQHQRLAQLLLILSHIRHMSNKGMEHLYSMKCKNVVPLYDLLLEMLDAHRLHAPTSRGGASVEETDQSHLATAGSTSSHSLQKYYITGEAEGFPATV

NNC(=O)OCc1ccccc1
inactive: Potency [1] | Potency [2] | outcome [3] | Potency [4] | Potency [5] | Potency [6] | Potency [7] | outcome [8] | Potency [9]

CCOc1ccccc1OCCN[C@H](C)Cc1ccc(OC)c(S(N)(=O)=O)c1
inactive: Potency [1] | Potency [10] | Potency [2] | Potency [4] | outcome [8] | Potency [9]

CC(C)(C)C(=O)NCCCC(=O)O
inactive: Potency [1] | Potency [2] | outcome [3] | Potency [4] | Potency [5] | Potency [6] | Potency [7] | outcome [8] | Potency [9]

C=CCN1CCc2nc(N)sc2CC1
inactive: Potency [1] | Potency [10] | Potency [2] | Potency [4] | outcome [8] | Potency [9]

CCCCCCCCC1CO1 (stereo not given)
inactive: Potency [1] | Potency [10] | Potency [2] | Potency [4] | outcome [8] | Potency [9]

C=C(C)C(=O)OCCOC1CC2CC1C1C=CCC21 (stereo not given)
inactive: Potency [1] | Potency [10] | Potency [2] | Potency [4] | outcome [8] | Potency [9]

CC(=O)Oc1ccc(C(C)=O)cc1
inactive: Potency [1] | Potency [10] | Potency [2] | Potency [5] | Potency [6] | Potency [7] | outcome [8] | Potency [9]

COC(=O)c1c(C)cc(O)c(C)c1O
active: Potency [6] 68.6 µM
inactive: Potency [1] | Potency [10] | Potency [4] | Potency [7] | outcome [8] | Potency [9]

CC1(C)C(=O)C(C)(C)C1=O
inactive: Potency [1] | Potency [10] | Potency [2] | Potency [4] | outcome [8] | Potency [9]

CCc1ccc(CC)cc1
inactive: Potency [1] | Potency [2] | outcome [3] | Potency [4] | Potency [5] | Potency [6] | Potency [7] | outcome [8] | Potency [9]

CC(=O)OC/C=C(/C)CCC=C(C)C
inactive: Potency [1] | Potency [2] | outcome [3] | Potency [4] | Potency [5] | Potency [6] | Potency [7] | outcome [8] | Potency [9]

COC(C)(C)CC(C)=O
inactive: Potency [1] | Potency [10] | Potency [2] | Potency [4] | outcome [8] | Potency [9]

COc1ccc2cc(CCC(C)=O)ccc2c1
inactive: Potency [1] | Potency [10] | Potency [2] | Potency [4] | outcome [8] | Potency [9]

O=C[C@@H](O)[C@H](O)[C@H](O)CO
inactive: Potency [1] | Potency [10] | Potency [2] | Potency [4] | outcome [8] | Potency [9]

NC(=O)CC[C@@H](N)C(=O)O
inactive: Potency [1] | Potency [10] | Potency [2] | Potency [4] | outcome [8] | Potency [9]

C=CCCCCCCCCOC(C)=O
inactive: Potency [1] | Potency [2] | outcome [3] | Potency [4] | Potency [5] | Potency [6] | Potency [7] | outcome [8] | Potency [9]

CC(C)(Sc1cc(C(C)(C)C)c(O)c(C(C)(C)C)c1)Sc1cc(C(C)(C)C)c(O)c(C(C)(C)C)c1
inactive: Potency [1] | Potency [10] | Potency [2] | Potency [4] | outcome [8] | Potency [9]

CCCC(C)C(O)CC (stereo not given)
inactive: Potency [1] | Potency [10] | Potency [2] | Potency [4] | outcome [8] | Potency [9]

C=C(C)C(=O)OCCCC
inactive: Potency [1] | Potency [10] | Potency [2] | Potency [4] | outcome [8] | Potency [9]

CCc1ncc(C)[nH]1
inactive: Potency [1] | Potency [10] | Potency [2] | Potency [4] | outcome [8] | Potency [9]

CCCCCCCCCCCCCCCCN(C)C
inactive: activity change, negative = cytotoxic [1] 0.507% [at 8.44 µM] | activation [2] 0.259% [at 8.08 µM] | activity, negative = inhibition [3] -6.54% [at 6.71 µM] | activity, negative = cytotoxicity [4] -9.33% [at 6.72 µM] | activation [5] -5.38% [at 6.71 µM] | activation [6] -2.47% [at 8.47 µM] | activity change, negative = inhibition [7] -1.23% [at 8.47 µM] | activity change, negative = cytotoxicity [8] -2.87% [at 8.47 µM] | activity, negative = inhibition [9] 3.06% [at 8.47 µM]

NC[C@H]1O[C@H](O[C@H]2[C@H](O)[C@@H](O[C@H]3O[C@H](CO)[C@@H](O)[C@H](N)[C@H]3O)[C@H](N)C[C@@H]2N)[C@H](N)[C@@H](O)[C@@H]1O
inactive: Potency [1] | Potency [10] | Potency [2] | Potency [4] | outcome [8] | Potency [9]

CC(C)C(C)C
inactive: Potency [1] | Potency [10] | Potency [2] | Potency [4] | outcome [8] | Potency [9]

O=c1c(O)c(O)c1=O
inactive: Potency [1] | Potency [10] | Potency [2] | Potency [4] | outcome [8] | Potency [9]

O=S(=O)(O)c1cc(I)c(O)c2ncccc12
inactive: Potency [1] | Potency [10] | Potency [2] | Potency [4] | outcome [8] | Potency [9]

O=C(O)CCC(=O)Nc1ccc(S(=O)(=O)Nc2nccs2)cc1
inactive: Potency [1] | Potency [10] | Potency [2] | Potency [4] | outcome [8] | Potency [9]

CCCCCC(CC)OC(=O)CCCOc1ccc(Cl)cc1Cl (stereo not given)
inactive: Potency [1] | Potency [10] | Potency [2] | Potency [4] | outcome [8] | Potency [9]

CC1=C(O)C(=O)CO1
inactive: Potency [1] | Potency [2] | outcome [3] | Potency [4] | Potency [5] | Potency [6] | Potency [7] | outcome [8] | Potency [9]

COc1cc(NS(=O)(=O)c2ccc(N)cc2)ncn1
inactive: Potency [1] | Potency [10] | Potency [2] | Potency [4] | outcome [8] | Potency [9]

CNCCc1ccccn1
inactive: Potency [1] | Potency [10] | Potency [2] | Potency [4] | outcome [8] | Potency [9]

Cc1ccc2ccccc2n1
inactive: Potency [1] | Potency [10] | Potency [2] | Potency [4] | outcome [8] | Potency [9]
